Reference: PubChem BioAssay (Tox21)
Values without a mark were called inactive. Results filed as inconclusive are left out. Entries that show only a call come without a potency. Calls of active or inactive are those of the source. Unless noted, calls come from the whole dose curve; as a rule, active = well fitted curve in the direction sought with a large enough effect in the repeat runs; inconclusive = weak or mixed curves; inactive = no such curve, though single readings can be large; an effect the other way counts as inactive or inconclusive.

Key:
[1] = qHTS assay for small molecule agonists of the p53 signaling pathway (AID 651631; calls by dose curve; note: nearly all actives have a fitted effect of over 15% in size; note: potency is the fitted concentration of half-maximal effect)
Outline: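 p53RE-bla HCT-116 cells; compounds 16 h, 37 °C; LiveBLAzer B/G FRET substrate 2 h RT; fluorescence intensity read-out, qHTS format.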

[2] = qHTS assay for small molecules that induce genotoxicity in human embryonic kidney cells expressing luciferase-tagged ATAD5 (AID 651632); note: nearly all actives have a fitted effect of over 15% in size; note: potency is the fitted concentration of half-maximal effect
Outline: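 Luminescence read-out: after 16 hr compound exposure at 37C, ATAD5-luciferase HEK293T cells received Amplite, 30 min RT, then CCD imaging. A rise in signal marks genotoxic stress.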

[3] = qHTS assay for small molecule agonists of the p53 signaling pathway - cell viability (AID 651633; calls by dose curve;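 note: p53RE-bla HCT reporter cells with a stable beta-lactamase p53 reporter; series mostly up to about 83 µM; nearly all actives have a fitted effect of over 30% in size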)
Outline: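 Viability counter-read: CellTiter-Glo luminescence (30 min, room temperature) in the same p53RE-bla plates. These plates had been exposed to compounds for 16 h at 37 C.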

[4] = qHTS assay for small molecules that induce genotoxicity in human embryonic kidney cells expressing luciferase-tagged ATAD5 - cell viability (AID 651634; calls by dose curve; note: nearly all actives have a fitted effect of over 25% in size)
Outline: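 HEK293T ATAD5-luc cells, 2,000/well; compound 15.5 hr, 37C/5% CO2; CellTiter-Fluor 30 min, 37C; fluorescence read.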

[5] = qHTS assay for small molecule disruptors of the mitochondrial membrane potential - cell viability (AID 720634; calls by dose curve; note: nearly all actives have a fitted effect of over 20% in size; note: potency is the fitted concentration of half-maximal effect)
Outline: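 Luminescence from CellTiter-Glo (ATP content) gave viability in HepG2 cells, read in the same wells as the MMP dye assay after 1 hr compound exposure at 37 C.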

[6] = qHTS assay to test for compound auto fluorescence at 590 nm (red) in HepG2 cells (AID 720674)
Outline: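 1 hr compound incubation on HepG2 cells, 37 C, 5% CO2; plate read ex 540 nm / em 590 nm; intensities reported as Rose Bengal sodium equivalents.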

[7] = qHTS assay to test for compound auto fluorescence at 535 nm (green) in HepG2 cells (AID 720675)
[8] = qHTS assay to test for compound auto fluorescence at 460 nm (blue) in HEK293 cells (AID 720678)
Outline: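 Blue-channel (Ex/Em 405/460 nm) intensity measured in HEK293 cultures after overnight compound exposure at 37C; signal expressed relative to triamterene. Cells plated 2,000 per well in 10% dialyzed FBS medium and allowed 4-5 hr to attach.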

[9] = qHTS assay to test for compound auto fluorescence at 590 nm (red) in HEK293 cells (AID 720679)
Outline: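 Red-channel autofluorescence (Ex/Em 540/590 nm; Rose Bengal sodium reference) was measured after overnight 37C, 5% CO2 exposure of attached HEK293 cells, 2,000 per well in medium with 10% dialyzed FBS.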

[10] = qHTS assay for small molecule disruptors of the mitochondrial membrane potential (AID 720635); note: potency is the fitted concentration of half-maximal effect
Outline: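 Mitochondrial membrane potential tracked with Mito-MPS dye, red aggregates (ex 540/em 590 nm) against green monomers (ex 490/em 535 nm). Compound treatment 1 hr at 37C, dye 30 min in HepG2.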

Row | SMILES | Potency [1] | Potency [2] | Potency [3] | Potency [4] | Potency [5] | outcome [6] | outcome [7] | Potency [8] | outcome [9] | Potency [10] | fluorescence, relative to Rose Bengal [6] | fluorescence, % of fluorescein control [7] | fluorescence, % of triamterene [8] | fluorescence, % of fluorescent control [9]
1 | C[Si](C)O[Si](C)(C)O[Si](C)(C)O[Si](C)C | inactive | inactive | inactive | inactive | inactive | inactive | inactive | inactive | inactive |  |  |  |  | 
2 | CC(=O)Nc1ccc(/C=N/NC(N)=S)cc1 | inactive | inactive | inactive | inactive | inactive | inactive | inactive | inactive | inactive |  |  |  |  | 
3 | O=C(c1ccccc1)c1ccc2n1CCC2C(=O)O (configuration not stated) | inactive | inactive | inactive | inactive | inactive | inactive |  | inactive | inactive | inactive |  |  |  | 
4 | c1ccc(CNCc2ccccc2)cc1 | inactive | inactive | inactive | inactive | inactive | inactive | inactive | inactive | inactive |  |  |  |  | 
5 | C[C@H](CCC(=O)O)[C@H]1CC[C@H]2[C@@H]3[C@H](O)C[C@@H]4C[C@H](O)CC[C@]4(C)[C@H]3CC[C@]12C | inactive | inactive | inactive | inactive | inactive | inactive | inactive | inactive | inactive |  |  |  |  | 
6 | CCCc1ccccc1 | inactive | inactive | inactive | inactive | inactive | inactive | inactive | inactive | inactive |  |  |  |  | 
7 | CC(C)(C)C(=O)OCOP(=O)(COCCn1cnc2c(N)ncnc21)OCOC(=O)C(C)(C)C | inactive | inactive | inactive | inactive | inactive | inactive | inactive | inactive |  |  |  |  |  | 
8 | Nc1cnn([C@@H]2O[C@H](CO)[C@@H](O)[C@H]2O)c(=O)n1 | 1.94 µM (active) | inactive | inactive | inactive | inactive | inactive | inactive | inactive | inactive |  |  |  |  | 
9 | Cc1ncsc1CCO | inactive | inactive | inactive | inactive | inactive | inactive | inactive | inactive | inactive |  |  |  |  | 
10 | N#Cc1c(F)cccc1F | inactive | inactive | inactive | inactive | inactive | inactive | inactive | inactive | inactive |  |  |  |  | 
11 | COc1ccc(C(C)=O)cc1 | inactive | inactive | inactive | inactive | inactive | inactive | inactive | inactive | inactive |  |  |  |  | 
12 | O=C(O)COC(=O)Cc1ccccc1Nc1c(Cl)cccc1Cl | inactive | inactive | inactive | inactive | inactive |  |  |  |  |  | 0.242% [at 18.6 µM] | -0.151% [at 18.6 µM] | 0.0454% [at 18.6 µM] | -0.0045% [at 18.6 µM]
13 | C=C(C)C(=O)OC(C)C | inactive | inactive | inactive | inactive | inactive | inactive |  | inactive | inactive |  |  |  |  | 
14 | O=C=NC1CCC(CC2CCC(N=C=O)CC2)CC1 (configuration not stated) | inactive | inactive | inactive | inactive | inactive | inactive |  | inactive | inactive |  |  |  |  | 
15 | Oc1ccc(C(O)CNCCCCCCNCC(O)c2ccc(O)c(O)c2)cc1O (configuration not stated) | inactive | inactive | inactive | inactive | inactive | inactive | inactive | inactive | inactive |  |  |  |  | 
16 | CCCCCCCCCCCCCCCBr | inactive | inactive | inactive | inactive | inactive | inactive | inactive | inactive | inactive |  |  |  |  | 
17 | COCCO | inactive | inactive | inactive | inactive | inactive | inactive | inactive | inactive | inactive |  |  |  |  | 
18 | O=C(O)C1CCC(C(=O)O)CC1 (configuration not stated) | inactive | inactive | inactive | inactive | inactive | inactive | inactive | inactive | inactive |  |  |  |  | 
19 | CC(=O)N(O)CCCCCNC(=O)CCC(=O)N(O)CCCCCNC(=O)CCC(=O)N(O)CCCCCN | inactive | inactive | inactive | inactive | inactive |  |  |  |  |  | 0.119% [at 18.6 µM] | -0.0519% [at 18.6 µM] | -0.0021% [at 18.6 µM] | -0.043% [at 18.6 µM]
20 | CCCCCc1ccc(N)cc1 | inactive | inactive | inactive | inactive | inactive | inactive | inactive | inactive | inactive |  |  |  |  | 
21 | C=CC(C)(CCC=C(C)C)OC(=O)c1ccccc1 (configuration not stated) | inactive | inactive | inactive | inactive | inactive | inactive | inactive | inactive | inactive |  |  |  |  | 
22 | CCOc1cc(OCC)c(C(=O)CCC(=O)O)cc1OCC | inactive | inactive | inactive | inactive | inactive | inactive |  | inactive | inactive |  |  |  |  | 
23 | CC1=CC(=O)/C(=C(/C)O)C(=O)O1 | inactive | inactive | inactive | inactive | inactive | inactive | inactive | inactive | inactive |  |  |  |  | 
24 | CCCCCCCCCO | inactive | inactive | inactive | inactive | inactive | inactive | inactive | inactive | inactive |  |  |  |  | 
25 | CCCCCCCCCC=O | inactive | inactive | inactive | inactive | inactive | inactive | inactive | inactive | inactive |  |  |  |  | 

Row | SMILES | Potency [1] | Potency [2] | Potency [3] | Potency [4] | Potency [5] | outcome [6] | outcome [7] | Potency [8] | outcome [9] | Potency [10] | fluorescence, relative to Rose Bengal [6] | fluorescence, % of fluorescein control [7] | fluorescence, % of triamterene [8] | fluorescence, % of fluorescent control [9]
26 | CC(C)c1ccccc1C(C)C | inactive | inactive | inactive | inactive | inactive | inactive |  | inactive | inactive |  |  |  |  | 
27 | CCCCCCCCCCCCCCCC(=O)OC/C=C(C)/C=C/C=C(C)/C=C/C1=C(C)CCCC1(C)C | inactive | inactive | inactive | inactive | inactive | inactive |  | inactive | inactive | inactive |  |  |  | 
28 | CCCC(=O)OCC | inactive | inactive | inactive | inactive | inactive | inactive | inactive | inactive | inactive |  |  |  |  | 
29 | CC[C@H](C)[C@H](N)C(=O)O | inactive | inactive | inactive | inactive | inactive | inactive | inactive | inactive | inactive |  |  |  |  | 
30 | CC1CCc2cc(F)cc3c(=O)c(C(=O)O)cn1c23 (configuration not stated) | inactive | inactive | inactive | inactive | inactive | inactive | inactive | inactive |  |  |  |  |  | 
31 | COCCOCCOCCOCCOC | inactive | inactive | inactive | inactive | inactive | inactive |  | inactive | inactive | inactive |  |  |  | 
32 | Oc1ccc(O)c2c(O)cccc12 | inactive | inactive | inactive | inactive | inactive | inactive |  | inactive | inactive |  |  |  |  | 
33 | CCCCCCc1ccc(N)cc1 | inactive | inactive | inactive |  | inactive | inactive | inactive | inactive | inactive |  |  |  |  | 
34 | O=C(/C=C/c1ccc(O)c(O)c1)O[C@@H]1C[C@](O)(C(=O)O)C[C@@H](O)[C@H]1O | inactive | inactive | inactive |  | inactive | inactive | inactive | inactive | inactive |  |  |  |  | 
35 | O=C(CC(=O)c1ccccc1)c1ccccc1 | inactive | 11.7 µM (active) |  | inactive | 36.9 µM (active) | inactive | inactive | inactive | inactive | 11.7 µM (active) |  |  |  | 
36 | Nc1ccc(C(=O)Nc2ccccc2N)cc1 | 10.6 µM (active) | 8.41 µM (active) | inactive |  | inactive | inactive | inactive | inactive | inactive | 13.3 µM (active) |  |  |  | 
37 | C#CCOC(=O)[C@@H](C)Oc1ccc(Oc2ncc(Cl)cc2F)cc1 | inactive | inactive | inactive | inactive |  | inactive | inactive | inactive | inactive |  |  |  |  | 
38 | CC[C@H](C)[C@@H](C(=O)O)n1sc2ccccc2c1=O | inactive | inactive | inactive | inactive | inactive | inactive |  | inactive | inactive |  |  |  |  | 
39 | CC(C)(C)C1CCCCC1O (configuration not stated) | inactive | inactive |  | inactive | inactive | inactive | inactive | inactive | inactive | inactive |  |  |  | 
40 | CC(=O)OCCc1ccccc1 | inactive | inactive |  | inactive | inactive | inactive | inactive | inactive | inactive | inactive |  |  |  | 
41 | CCN(CC)C(C)=O | inactive | inactive |  | inactive | inactive | inactive | inactive | inactive | inactive | inactive |  |  |  | 
42 | CC(C)c1cccc(C(C)C)c1NC(=O)NS(=O)(=O)c1cc(C(C)(C)O)co1 | inactive | inactive | inactive |  | inactive | inactive | inactive | inactive |  |  |  |  |  | 
43 | CC1=CCC(C(C)C)C=C1 (configuration not stated) | inactive | inactive | inactive | inactive |  | inactive | inactive | inactive | inactive |  |  |  |  | 
44 | Cc1cccc(Oc2ccccc2)c1 | inactive | inactive |  | inactive | inactive | inactive | inactive | inactive |  | inactive |  |  |  | 
45 | N#Cc1cc2ccccc2c2ccccc12 | inactive | inactive | inactive |  |  | inactive | inactive | inactive | inactive | 38.8 µM (active) |  |  |  | 
46 | Cc1ccc2c(ccc3ccccc32)c1 | inactive | inactive | inactive | inactive |  | inactive | inactive | inactive |  |  |  |  |  | 
47 | N#CCc1cccc(C(F)(F)F)c1 | inactive | inactive |  | inactive | inactive | inactive |  | inactive | inactive | inactive |  |  |  | 
48 | C=Cc1c(C)c2cc3[nH]c(cc4nc(cc5nc(cc1[nH]2)C(C)=C5CCC(=O)O)C(CCC(=O)O)=C4C)c(C)c3C=C | inactive | inactive |  | inactive | inactive | inactive | inactive | inactive | inactive | inactive |  |  |  | 
49 | Cc1ccc(C(=O)C(C)CN2CCCCC2)cc1 (configuration not stated) | inactive | inactive |  | inactive | inactive | inactive | inactive | inactive | inactive | inactive |  |  |  | 
